{"source": "PubChem BioAssay", "key": {"[1]": {"assay": "blockers of polyQ-driven CASP3 activation – cell-based (AID 1583)", "conditions": "polyglutamine-induced caspase-3 activation, cell assay; stronger effect = higher value; concentration not given here"}, "[2]": {"assay": "yeast 75Q aggregation reduction – 75Q-TubU reporter (AID 1593)", "conditions": "Yeast 75Q polyglutamine aggregation reporter"}, "[3]": {"assay": "restoration of touch response, mutant HTT neurons – whole organism, C. elegans mechanosensory neurons, N-terminal huntingtin (AID 1599)", "conditions": "C. elegans polyQ-huntingtin mechanosensory neurons, stronger effect = higher value"}, "[4]": {"assay": "blockers of cytochrome c efflux from mitochondria – biochemical, purified mitochondria (AID 1603);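 for all read-outs here: mouse liver mitochondria challenged with calcium chloride; signal normalized to the plate average as 100%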", "conditions": "stronger effect = lower value"}, "[5]": {"assay": "polyglutamine aggregate formation blockers (AID 1604)", "conditions": "polyglutamine-induced protein aggregation inhibition assay; stronger effect = higher value; tested at 2.5 µM"}, "[6]": {"assay": "glutamate transport activators, MN-1 cells, MN-1 cell line (AID 1612);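 for all read-outs here: tested at 1 µM final; 0% = mean of DMSO vehicle wells on each plate; positive means more glutamate uptake than control and negative means less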", "conditions": "MN-1 motor neuron cells, stronger effect = higher value"}, "[7]": {"assay": "GFP-Q80 aggregate reduction, neuronal-like cells, cell-based, NGF-treated PC12, GFPQ80 (AID 1614);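 for all read-outs here: lower means fewer inclusions and 0 means no inclusions at all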", "conditions": "PC12 NGF-treated GFP-polyQ80 inclusion reduction"}, "[8]": {"assay": "75Q-TubH aggregate inhibition, S. cerevisiae, yeast (AID 1616)", "conditions": "S. cerevisiae 75Q-TubH polyglutamine aggregation suppression; stronger effect = higher value"}, "[9]": {"assay": "compounds altering circadian rhythm period length – cell-based, LOPAC library, luminescence reporter (AID 2774);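 for all read-outs here: values are relative to mean of DMSO wells on each plate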", "conditions": "circadian reporter cells, at 7 µM, actives lie on both sides"}, "[10]": {"assay": "compounds altering viability of human ES cells (AID 493140);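 for all read-outs here: cells exposed to compounds for four days before counting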", "conditions": "human embryonic stem cell survival screen; stronger effect = higher value"}, "[11]": {"assay": "P. berghei load reduction in hepatocytes – cell-based, HepG2, luciferase luminescence, HepG2 viability, primary screen (AID 624349; in the data active = parasite load remaining mostly below about 12%, no sharp cut-off; inactive = mostly above about 10%;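 for all read-outs here: 100% = mean of DMSO negative control wells on the same plate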)", "conditions": "P. berghei liver stage in HepG2, luciferase luminescence, concentration not given here; parasite load remaining: stronger effect = lower value; viability: measured here: HepG2 viability without parasites"}, "[12]": {"tested_on": "Hepatitis C virus NS3 helicase", "assay": "blockers of NS3h binding to ssDNA – biochemical, fluorescence polarization, LOPAC1280 library, primary screen (AID 687035; in the data active = inhibition above about 37%)", "conditions": "Purified HCV NS3 helicase, Cy5-dT15 ssDNA binding fluorescence polarization; stronger effect = higher value; concentration not given here"}, "[13]": {"assay": "compounds altering Cy5-DNA-NS3h complex signal – biochemical, LOPAC1280, artefact control for HCV NS3 helicase inhibitor project (AID 687037)", "conditions": "Cy5-DNA-NS3h complex fluorescence interference counterscreen"}, "[14]": {"target": "6-phosphogluconate dehydrogenase, decarboxylating (Homo sapiens) (UniProt P52209)", "sequence (P52209 whole entry, looked up)": "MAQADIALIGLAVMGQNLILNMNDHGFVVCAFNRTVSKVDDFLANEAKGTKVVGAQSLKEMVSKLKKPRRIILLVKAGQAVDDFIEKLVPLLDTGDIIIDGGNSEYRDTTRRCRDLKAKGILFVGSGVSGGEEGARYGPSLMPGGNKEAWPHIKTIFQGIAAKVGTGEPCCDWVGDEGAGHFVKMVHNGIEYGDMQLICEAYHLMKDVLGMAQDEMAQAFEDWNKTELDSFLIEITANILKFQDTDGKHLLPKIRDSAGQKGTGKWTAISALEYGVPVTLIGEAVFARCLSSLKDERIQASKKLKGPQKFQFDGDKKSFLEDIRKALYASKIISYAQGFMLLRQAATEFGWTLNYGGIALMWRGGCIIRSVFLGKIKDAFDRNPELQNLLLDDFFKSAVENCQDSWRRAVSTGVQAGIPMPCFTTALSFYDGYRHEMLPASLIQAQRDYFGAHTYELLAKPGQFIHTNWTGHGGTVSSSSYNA", "assay": "inhibition of human phosphogluconate dehydrogenase – biochemical, recombinant enzyme, NADPH absorbance, primary screen (AID 1159550;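 active = at least 20% inhibition of 6-phosphogluconate dehydrogenase activity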)", "conditions": "recombinant 6PGD, NADPH absorbance 341 nm; at 10 µM; stronger effect = higher value"}, "[15]": {"tested_on": "Aerobactin synthetase IucA (Klebsiella pneumoniae)", "assay": "inhibition of K. pneumoniae IucA enzyme – biochemical, Tocris library, absorbance (AID 1345561);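 for all read-outs here: 100% = enzyme without compound and 0% = no enzyme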", "conditions": "purified IucA enzyme assay, absorbance (OD) read-out; stronger effect = lower value; concentration not given here"}, "[16]": {"assay": "viability loss in pontine glioma line – cell-based, SU-DIPG-XIII, MIPE4.0, CellTiter-Glo, qHTS, dose response (AID 1347061; cut-off not given, nearly all actives have AC50 up to about 37 µM;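 for all read-outs here: cells exposed to compound for 48 hours before readout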)", "conditions": "CellTiter-Glo ATP luminescence"}, "[17]": {"assay": "viability loss in pontine glioma line – cell-based, JHH-DIPG-1, MIPE4.0, CellTiter-Glo, qHTS, dose response (AID 1347062; cut-off not given, nearly all actives have AC50 up to about 27 µM)", "conditions": "JHH-DIPG-1 viability, CellTiter-Glo ATP luminescence"}, "[18]": {"assay": "blockers of cellular phospholipid synthesis – cell-based, LOPAC library, screen 4, primary screen (AID 1347384)", "conditions": "animal cells, phospholipid biosynthesis inhibition screen; at 10 µM"}, "[19]": {"assay": "MELAS cybrid and Rieske KO viability enhancers – cell-based, MELAS cybrids, Rieske KO mouse fibroblasts, CellTiter-Glo, primary screen (AID 1508586;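 active = mean z-score across replicates of 1.96 or higher in either the MELAS or the Rieske mutant cell line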;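 for all read-outs here: z relative to plate mean and SD of compound and empty wells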)", "conditions": "low glucose"}, "[20]": {"target": "NAD(+) hydrolase SARM1 (Homo sapiens) (UniProt Q6SZW1)", "sequence (Q6SZW1 whole entry, looked up)": "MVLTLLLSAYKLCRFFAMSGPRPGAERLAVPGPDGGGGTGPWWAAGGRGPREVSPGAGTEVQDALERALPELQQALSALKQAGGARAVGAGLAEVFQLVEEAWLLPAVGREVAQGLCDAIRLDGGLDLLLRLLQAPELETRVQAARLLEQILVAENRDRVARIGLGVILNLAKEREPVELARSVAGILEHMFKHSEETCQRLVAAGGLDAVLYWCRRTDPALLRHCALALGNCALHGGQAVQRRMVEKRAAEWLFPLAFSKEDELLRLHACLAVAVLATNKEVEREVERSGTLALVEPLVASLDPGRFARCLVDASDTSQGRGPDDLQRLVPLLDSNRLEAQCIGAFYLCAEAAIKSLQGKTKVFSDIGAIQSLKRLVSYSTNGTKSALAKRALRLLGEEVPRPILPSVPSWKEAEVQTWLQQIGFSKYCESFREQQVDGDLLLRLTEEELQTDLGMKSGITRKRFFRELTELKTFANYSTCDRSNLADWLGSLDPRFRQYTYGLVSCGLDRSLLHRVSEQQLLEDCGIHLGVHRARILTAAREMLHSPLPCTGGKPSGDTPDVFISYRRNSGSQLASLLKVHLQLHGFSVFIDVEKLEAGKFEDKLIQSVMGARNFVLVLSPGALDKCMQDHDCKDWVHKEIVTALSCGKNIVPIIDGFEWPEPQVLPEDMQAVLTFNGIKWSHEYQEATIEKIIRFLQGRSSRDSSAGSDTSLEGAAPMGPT", "assay": "blocking NAD cleavage by SARM1 SAM-TIR – cell lysate, NAD-Glo luminescence (AID 1508614;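 active = compound whose remaining NAD level is above about 45 nM, limit read from the data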)", "conditions": "SAM-TIR HEK293T lysate NADase, at 1 µM, stronger effect = higher value"}, "[21]": {"target": "Mitogen-activated protein kinase 7 (Homo sapiens) (UniProt Q13164)", "sequence (Q13164 whole entry, looked up, the tested form may be a part)": "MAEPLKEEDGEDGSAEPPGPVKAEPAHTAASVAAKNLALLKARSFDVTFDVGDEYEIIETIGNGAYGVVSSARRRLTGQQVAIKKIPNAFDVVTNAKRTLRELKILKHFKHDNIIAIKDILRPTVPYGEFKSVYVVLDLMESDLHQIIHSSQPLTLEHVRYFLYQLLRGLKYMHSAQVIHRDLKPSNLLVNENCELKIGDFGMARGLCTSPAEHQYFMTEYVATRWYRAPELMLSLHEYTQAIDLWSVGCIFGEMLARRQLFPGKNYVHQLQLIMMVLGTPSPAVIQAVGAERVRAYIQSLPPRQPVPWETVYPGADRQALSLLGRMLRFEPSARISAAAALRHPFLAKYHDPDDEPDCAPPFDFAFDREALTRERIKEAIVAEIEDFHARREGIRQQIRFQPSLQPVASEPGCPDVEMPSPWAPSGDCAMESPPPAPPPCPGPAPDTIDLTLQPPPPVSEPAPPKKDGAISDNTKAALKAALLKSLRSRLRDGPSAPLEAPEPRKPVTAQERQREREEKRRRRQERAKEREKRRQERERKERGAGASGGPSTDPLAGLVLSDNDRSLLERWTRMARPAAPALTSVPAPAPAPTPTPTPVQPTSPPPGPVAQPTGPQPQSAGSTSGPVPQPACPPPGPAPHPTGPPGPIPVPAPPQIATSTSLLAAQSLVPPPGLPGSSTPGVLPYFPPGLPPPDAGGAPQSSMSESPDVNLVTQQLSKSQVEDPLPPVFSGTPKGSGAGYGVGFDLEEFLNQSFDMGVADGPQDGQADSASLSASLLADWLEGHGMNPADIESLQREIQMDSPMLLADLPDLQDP", "assay": "Gal4-ERK5 driven luciferase induction – cell-based, HTS, primary screen (AID 1508626;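 active = luciferase signal above three times the same-plate solvent-only control wells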;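 for all read-outs here: luciferase driven by Gal4-ERK5 fusion binding five Gal4 sites before minimal TATA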)", "conditions": "HeLa Gal4-ERK5 transactivation, 18 h, at 5 µM, stronger effect = higher value"}, "[22]": {"assay": "galactose survival enhancers in mitochondrial complex I cybrids – cell-based, galactose medium, ATP luminescence, primary screen (AID 1645843;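 active = z-score of at least 1.8 in each of two replicates, scored against plate mean and spread of sample wells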;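 for all read-outs here: positive z means more ATP and so rescue of galactose-driven cybrid death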)", "conditions": "complex I mutant cybrid cells, 72 h, stronger effect = higher value"}, "[23]": {"assay": "EMT-state selective cytotoxicity in co-culture – imaging, PC-3E GFP, TEM4-18 mCherry, primary screen (AID 1345086;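 active = compounds killing one labelled cell type while sparing the other, by normalised counts and ratio limits, not self-fluorescent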;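 for all read-outs here: cells exposed to compound for 72 h before imaging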;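 for red/green cell ratio (normalised): normalised mesenchymal count divided by normalised epithelial count so high means epithelial killing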)", "conditions": "PC-3E GFP / TEM4-18 mCherry co-culture, imaging cell counts, at 1 µM; for red/green cell ratio (normalised): actives lie on both sides, counts scaled to control wells, 1 = unselective"}, "[24]": {"assay": "viability loss in pontine glioma line – cell-based, SU-DIPG-IV, MIPE4.0, CellTiter-Glo, qHTS, dose response (AID 1347063; cut-off not given, nearly all actives have AC50 up to about 30 µM;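 note: compound exposure lasted 48 hours before the viability readout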)", "conditions": "CellTiter-Glo ATP luminescence"}, "[25]": {"assay": "growth inhibition of DIPG cells – cell-based, MIPE4.0 library, CellTiter-Glo luminescence, qHTS (AID 1347066; cut-off not given, nearly all actives have AC50 up to about 30 µM;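 note: cells exposed to compound for 48 hours before readout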)", "conditions": "SU-DIPG-VI viability, CellTiter-Glo ATP luminescence"}, "[26]": {"assay": "JHH-DIPG-1 glioma cell viability, MIPE5.0 library, CellTiter-Glo luminescence, qHTS (AID 1347067; cut-off not given, nearly all actives have AC50 up to about 26 µM;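 note: cells exposed to compound for 48 hours before readout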)", "conditions": "JHH-DIPG-1 glioma viability, CellTiter-Glo ATP luminescence"}, "[27]": {"assay": "growth inhibition of DIPG cells – cell-based, MIPE5.0 library, qHTS (AID 1347068; cut-off not given, nearly all actives have IC50 up to about 30 µM)", "conditions": "SU-DIPG-XXV viability"}, "[28]": {"conditions": "MELAS cybrid survival, CellTiter-Glo 48 h, stronger effect = higher value"}, "[29]": {"conditions": "Rieske KO mouse fibroblast survival, CellTiter-Glo 72 h"}, "[30]": {"conditions": "measured here: epithelial PC-3E GFP cell survival"}, "[31]": {"conditions": "measured here: mesenchymal TEM4-18 mCherry cell survival"}}, "note": "Where “and” joins values, the source holds several entries; their conditions need not be identical. Equal entries are not always repeated. Records with an inconclusive call do not appear. For part of these data: Measured potencies and affinities stand elsewhere. Calls of active or inactive are those of the source. Unless noted, the rule behind the calls is not given here."}
{"smiles": "CCN1CCCC1CNC(=O)c1cc(S(N)(=O)=O)ccc1OC", "note": "(stereo not drawn)", "values": [{"measurement": "inhibition", "setting": "[1]", "result": 17.6, "unit": "%"}, {"measurement": "score", "setting": "[2]", "result": 1.43}, {"measurement": "rescue above control", "setting": "[3]", "result": 3.11}, {"measurement": "cytochrome c release ratio", "setting": "[4]", "result": 0.88}, {"measurement": "inhibition of aggregation", "setting": "[5]", "result": 59.1, "unit": "%"}, {"measurement": "glutamate uptake change", "setting": "[6]", "result": -6.59, "unit": "%"}, {"measurement": "inclusion score", "setting": "[7]", "result": 1.5}, {"measurement": "aggregation suppression score", "setting": "[8]", "result": 1.43}, {"measurement": "period change", "setting": "[9]", "result": "-0.06 h (inactive)"}, {"measurement": "survival", "setting": "[10]", "result": "17.8 (inactive)"}, {"measurement": "parasite load remaining", "setting": "[11]", "result": "39.8% (inactive) and 78.3% (inactive)"}, {"measurement": "viability", "setting": "[11]", "result": "52.6% and 93.4%"}, {"measurement": "inhibition", "setting": "[12]", "result": "-1% (inactive)"}, {"measurement": "fluorescence ratio (interference)", "setting": "[13]", "result": "1.1 (inactive)"}, {"measurement": "inhibition", "setting": "[14]", "result": "-9.64% (inactive)"}, {"measurement": "remaining activity", "setting": "[15]", "result": "107% (inactive)"}, {"measurement": "outcome", "setting": "[16]", "result": "inactive"}, {"measurement": "outcome", "setting": "[17]", "result": "inactive"}, {"measurement": "outcome", "setting": "[18]", "result": "inactive"}, {"measurement": "z-score", "setting": "[19]; [28]", "result": "-0.0383 (inactive) and -0.359 (inactive)"}, {"measurement": "z-score", "setting": "[19]; [29]", "result": "0.0677 and 0.0684"}, {"measurement": "remaining NAD", "setting": "[20]", "result": "10 nM (inactive)"}, {"measurement": "luciferase signal", "setting": "[21]", "result": "56 AU (inactive)"}, {"measurement": "z-score", "setting": "[22]", "result": "0.32 (inactive) and 0.4 (inactive) and 0.185 (inactive)"}]}
{"smiles": "COc1cc(C(C)=O)cc(OC)c1O", "values": [{"measurement": "inhibition", "setting": "[14]", "result": "-40.3% (inactive)"}, {"measurement": "red/green cell ratio (normalised)", "setting": "[23]", "result": "1.05 (inactive)"}, {"measurement": "normalised cell number", "setting": "[23]; [30]", "result": 0.87}, {"measurement": "normalised cell number", "setting": "[23]; [31]", "result": 0.91}, {"measurement": "luciferase signal", "setting": "[21]", "result": "64 AU (inactive)"}]}
{"smiles": "O=C(O)c1cc2ccccc2[nH]1", "values": [{"measurement": "parasite load remaining", "setting": "[11]", "result": "53.6% (inactive)"}, {"measurement": "viability", "setting": "[11]", "result": 75.3, "unit": "%"}, {"measurement": "inhibition", "setting": "[14]", "result": "0.53% (inactive)"}, {"measurement": "red/green cell ratio (normalised)", "setting": "[23]", "result": "1.04 (inactive)"}, {"measurement": "normalised cell number", "setting": "[23]; [30]", "result": 0.91}, {"measurement": "normalised cell number", "setting": "[23]; [31]", "result": 0.95}, {"measurement": "luciferase signal", "setting": "[21]", "result": "36 AU (inactive)"}]}
{"smiles": "O=c1c(-c2ccc(O)cc2)coc2cc(O)ccc12", "values": [{"measurement": "inhibition", "setting": "[1]", "result": -30.4, "unit": "%"}, {"measurement": "score", "setting": "[2]", "result": 1}, {"measurement": "rescue above control", "setting": "[3]", "result": 2.42}, {"measurement": "cytochrome c release ratio", "setting": "[4]", "result": 0.87}, {"measurement": "inhibition of aggregation", "setting": "[5]", "result": 27.9, "unit": "%"}, {"measurement": "glutamate uptake change", "setting": "[6]", "result": 12, "unit": "%"}, {"measurement": "inclusion score", "setting": "[7]", "result": 2}, {"measurement": "aggregation suppression score", "setting": "[8]", "result": 1.43}, {"measurement": "period change", "setting": "[9]", "result": "0.115 h (inactive)"}, {"measurement": "survival", "setting": "[10]", "result": "70.6 (inactive)"}, {"measurement": "parasite load remaining", "setting": "[11]", "result": "225% (inactive)"}, {"measurement": "viability", "setting": "[11]", "result": 94.2, "unit": "%"}, {"measurement": "inhibition", "setting": "[12]", "result": "-4% (inactive)"}, {"measurement": "fluorescence ratio (interference)", "setting": "[13]", "result": "1 (inactive)"}, {"measurement": "inhibition", "setting": "[14]", "result": "6.36% (inactive)"}, {"measurement": "remaining activity", "setting": "[15]", "result": "111% (inactive)"}, {"measurement": "outcome", "setting": "[16]", "result": "inactive"}, {"measurement": "outcome", "setting": "[17]", "result": "inactive"}, {"measurement": "outcome", "setting": "[24]", "result": "inactive"}, {"measurement": "outcome", "setting": "[25]", "result": "inactive"}, {"measurement": "outcome", "setting": "[26]", "result": "inactive"}, {"measurement": "outcome", "setting": "[27]", "result": "inactive"}, {"measurement": "outcome", "setting": "[18]", "result": "inactive"}, {"measurement": "z-score", "setting": "[19]; [28]", "result": "-0.189 (inactive)"}, {"measurement": "z-score", "setting": "[19]; [29]", "result": -0.724}, {"measurement": "luciferase signal", "setting": "[21]", "result": "120 AU (inactive)"}, {"measurement": "z-score", "setting": "[22]", "result": "0.775 (inactive) and 0.485 (inactive)"}]}
